molecular target: T1, ELK3 (Homo sapiens, UniProt P41970 1-407); assay: DAPPL (digital affinity profiling via proximity ligation, sequencing); 10 mM Tris-HCl pH 7.5, 50 mM NaCl, 1 mM DTT, 4% glycerol, room temperature, 30 min; GST-TFs on glutathione beads, 16-mer random dsDNA library, 0.1% formaldehyde crosslink after washing; high values mean tight binding; settings: protein: recombinant; tags: N-terminal GST; dsDNA, one strand shown
T1 sequence: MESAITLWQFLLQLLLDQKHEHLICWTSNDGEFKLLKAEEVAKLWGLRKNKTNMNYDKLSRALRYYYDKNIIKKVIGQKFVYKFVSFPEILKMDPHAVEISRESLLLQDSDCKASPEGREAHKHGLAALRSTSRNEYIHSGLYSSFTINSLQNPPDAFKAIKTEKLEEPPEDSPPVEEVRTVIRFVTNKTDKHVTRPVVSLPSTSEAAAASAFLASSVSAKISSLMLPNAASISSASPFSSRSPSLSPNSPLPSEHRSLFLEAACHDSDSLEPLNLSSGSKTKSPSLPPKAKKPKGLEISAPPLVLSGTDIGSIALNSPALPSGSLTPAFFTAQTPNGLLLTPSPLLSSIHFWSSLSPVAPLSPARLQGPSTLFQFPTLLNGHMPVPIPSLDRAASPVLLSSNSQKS
Outline: (§1)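 Each value of binding signal is a hexamer's read frequency for a factor divided by the same hexamer's frequency in the tag-only sample. Barcoded, bead-captured GST fusions of human transcription factors made in yeast were pooled with that sample and incubated with 200 nmole of a random double-stranded 16-mer DNA library in Tris/NaCl/DTT/glycerol buffer at room temperature for 30 min. Washing, 0.1% formaldehyde crosslinking, proximity ligation, PCR and Illumina NextSeq500 sequencing followed.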

Sequence | binding signal
TAGACA | 1.02 fold enrichment (6-mer frequency, TF over GST control)
AGGCTT | 1.05 fold enrichment (6-mer frequency, TF over GST control)
CCAGCA | 1 fold enrichment (6-mer frequency, TF over GST control)
CCAGCT | 1.02 fold enrichment (6-mer frequency, TF over GST control)
GATCAT | 1.1 fold enrichment (6-mer frequency, TF over GST control)
TAGAAC | 1.03 fold enrichment (6-mer frequency, TF over GST control)
GCCTGG | 1.01 fold enrichment (6-mer frequency, TF over GST control)
GCGATA | 1.1 fold enrichment (6-mer frequency, TF over GST control)
AGATAT | 1 fold enrichment (6-mer frequency, TF over GST control)
CGAATG | 1.01 fold enrichment (6-mer frequency, TF over GST control)
GAATGA | 1.02 fold enrichment (6-mer frequency, TF over GST control)

molecular target: T2, FEV (Homo sapiens, UniProt Q99581 1-238); assay: as above; settings: protein: recombinant; tags: N-terminal GST; dsDNA, one strand shown
T2 sequence: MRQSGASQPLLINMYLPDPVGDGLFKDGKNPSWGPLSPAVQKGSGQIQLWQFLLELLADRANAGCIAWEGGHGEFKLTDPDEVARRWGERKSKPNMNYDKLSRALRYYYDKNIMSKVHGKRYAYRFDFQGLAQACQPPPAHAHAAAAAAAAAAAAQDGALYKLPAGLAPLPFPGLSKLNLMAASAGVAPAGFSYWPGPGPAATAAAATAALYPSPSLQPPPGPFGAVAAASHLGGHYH
Outline: as §1

Sequence | binding signal
TAGACA | 1.02 fold enrichment (6-mer frequency, TF over GST control)
ATTAGT | 1.01 fold enrichment (6-mer frequency, TF over GST control)
TAGAAC | 1 fold enrichment (6-mer frequency, TF over GST control)
CGAATG | 1.01 fold enrichment (6-mer frequency, TF over GST control)
TTAGGC | 1 fold enrichment (6-mer frequency, TF over GST control)

molecular target: HSF1 (Homo sapiens, UniProt Q00613 1-529); assay: as above; settings: protein: recombinant; tags: N-terminal GST; chain copies: 3; dsDNA, one strand shown
Sequence (Q00613 whole entry): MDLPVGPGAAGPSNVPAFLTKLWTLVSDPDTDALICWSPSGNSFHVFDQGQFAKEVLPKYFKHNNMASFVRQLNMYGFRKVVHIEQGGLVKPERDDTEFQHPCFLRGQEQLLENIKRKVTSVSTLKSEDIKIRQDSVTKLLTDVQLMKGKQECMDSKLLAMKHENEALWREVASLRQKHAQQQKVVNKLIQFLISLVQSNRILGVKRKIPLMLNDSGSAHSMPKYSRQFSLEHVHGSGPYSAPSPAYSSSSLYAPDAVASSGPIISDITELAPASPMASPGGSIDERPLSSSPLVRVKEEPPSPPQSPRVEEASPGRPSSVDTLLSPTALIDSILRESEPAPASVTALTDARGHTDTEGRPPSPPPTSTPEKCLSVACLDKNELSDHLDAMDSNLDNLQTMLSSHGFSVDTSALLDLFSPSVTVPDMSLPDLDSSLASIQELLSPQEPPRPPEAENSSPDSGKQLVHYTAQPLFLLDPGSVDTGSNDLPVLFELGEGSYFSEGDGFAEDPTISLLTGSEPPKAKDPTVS
Outline: as §1

Sequence | binding signal
AGATTA | 2.62 fold enrichment (6-mer frequency, TF over GST control)
CCAGAA | 3.7 fold enrichment (6-mer frequency, TF over GST control)
TAGACA | 1.11 fold enrichment (6-mer frequency, TF over GST control)
ATCGCG | 1.09 fold enrichment (6-mer frequency, TF over GST control)
AGGCTT | 1.24 fold enrichment (6-mer frequency, TF over GST control)
CCAGCA | 1.21 fold enrichment (6-mer frequency, TF over GST control)
TTGAGA | 1.06 fold enrichment (6-mer frequency, TF over GST control)
TAGCGC | 1.02 fold enrichment (6-mer frequency, TF over GST control)
CCAGCT | 1.03 fold enrichment (6-mer frequency, TF over GST control)
AGAATA | 2.32 fold enrichment (6-mer frequency, TF over GST control)
TCGAAA | 2.08 fold enrichment (6-mer frequency, TF over GST control)
ACGAAG | 1.06 fold enrichment (6-mer frequency, TF over GST control)
CGAAGT | 1.08 fold enrichment (6-mer frequency, TF over GST control)
ATTAGT | 1.69 fold enrichment (6-mer frequency, TF over GST control)
AGGGTT | 1.02 fold enrichment (6-mer frequency, TF over GST control)
AGAAGA | 1.68 fold enrichment (6-mer frequency, TF over GST control)
GATCAT | 1.3 fold enrichment (6-mer frequency, TF over GST control)
TAGAAC | 2.74 fold enrichment (6-mer frequency, TF over GST control)
CTAGGA | 1.08 fold enrichment (6-mer frequency, TF over GST control)
GCCTGG | 1.05 fold enrichment (6-mer frequency, TF over GST control)

Sequence | binding signal
GAATAG | 1.11 fold enrichment (6-mer frequency, TF over GST control)
ATCAGA | 1.09 fold enrichment (6-mer frequency, TF over GST control)
GCGAAT | 1.27 fold enrichment (6-mer frequency, TF over GST control)
AGAACC | 1.55 fold enrichment (6-mer frequency, TF over GST control)
GATAAA | 1.21 fold enrichment (6-mer frequency, TF over GST control)
TCGGCT | 1.15 fold enrichment (6-mer frequency, TF over GST control)
GCCTAG | 1.21 fold enrichment (6-mer frequency, TF over GST control)
GCGATA | 1.06 fold enrichment (6-mer frequency, TF over GST control)
CCCAGA | 1.31 fold enrichment (6-mer frequency, TF over GST control)
TTAGTG | 1.3 fold enrichment (6-mer frequency, TF over GST control)
AGATAT | 1.1 fold enrichment (6-mer frequency, TF over GST control)
TCAGAA | 1.26 fold enrichment (6-mer frequency, TF over GST control)
CGAATG | 1.5 fold enrichment (6-mer frequency, TF over GST control)
GAATGA | 1.15 fold enrichment (6-mer frequency, TF over GST control)
TTAGGC | 1.37 fold enrichment (6-mer frequency, TF over GST control)
CATTAG | 1.07 fold enrichment (6-mer frequency, TF over GST control)
GCGATC | 1.02 fold enrichment (6-mer frequency, TF over GST control)
AGAACT | 1.63 fold enrichment (6-mer frequency, TF over GST control)
TCGAAG | 1.57 fold enrichment (6-mer frequency, TF over GST control)

— publication PMC7862700, “An all-to-all approach to the identification of sequence-specific readers for epigenetic DNA modifications on cytosine”
